Measurements taken from PubChem BioAssay.
Results filed as inconclusive are left out. Active and inactive are the calls of the source.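 How the source made its calls, unless noted: active means efflux inhibition above 0.42, the validation set average plus 4 SD; inconclusive means no clear call, values can overlap the other calls; inactive means the rest.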

Assays:
[1] = rapamycin-like changes in RPL19A-GFP expression – cell-based, S. cerevisiae, multiplex flow cytometry, primary screen (AID 1862; in the data active means percent of DMSO control GFP below about 86%;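 further: lower values mimic rapamycin by blocking the RPL19A rise seen in DMSO cells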); conditions: S. cerevisiae RPL19A-GFP strain, flow cytometry fluorescence, 3 h; at 10 µM; stronger effect = lower value
[2] = TOR pathway GLN3 branch reporter MEP2-GFP changes – S. cerevisiae, multiplex flow cytometry, primary screen (AID 1867;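 active means GFP response, as percent of the DMSO control, above the screen-wide mean plus 3 SD, about 139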;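 further: median GFP channel fluorescence of barcode-gated MEP2-GFP cells measured by flow cytometry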); conditions: S. cerevisiae MEP2-GFP strain, 3 h, at 10 µM, stronger effect = higher value, 100% means same as DMSO wells
[3] = TOR pathway RTG branch CIT2 reporter changes – S. cerevisiae, GFP fusion, multiplex flow cytometry, primary screen (AID 1870;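 active means percent response above a set limit, the screen-wide mean plus 3 SD, cut at about 130% in these data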;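 further: barcoded CIT2-GFP strain pooled with four other GFP strains with rapamycin as positive control; median GFP fluorescence per well over plate mean of DMSO wells so 100% = DMSO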); conditions: S. cerevisiae CIT2-GFP expression, 3 h, at 10 µM, stronger effect = higher value
[4] = TOR pathway LAP4-GFP level changes – S. cerevisiae, multiplex flow cytometry, primary screen (AID 1873;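 active means GFP signal, as percent of the solvent control, above the screen mean plus 3 SD, about 149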); conditions: S. cerevisiae LAP4-GFP expression, 3 h, at 10 µM, stronger effect = higher value
[5] = yeast AGP1-GFP level changes, GLN3 branch – cell-based, multiplex flow cytometry, S. cerevisiae, primary screen (AID 1887;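 active means GFP signal above the screen-wide mean plus 3 SD, that is over about 124.5% of the solvent control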;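 further: AGP1-GFP fusion strain of S. cerevisiae within a five-strain barcoded multiplex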); conditions: 3 h, at 10 µM, stronger effect = higher value
[6] = reduced mouse 2C T cell binding to pMHC/ICAM-1 vesicles – MLPCN validation set, flow cytometry, LFA-1/ICAM-1 modulator project, pilot screen (AID 2523;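 active means response below a set limit, under 55% cells CD8-positive and vesicle-bound, and CD8 cells' 90th-percentile brightness under 279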;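 on vesicle binding response: mean PE anti-B7-1 fluorescence of CD8+ cells relative to row control; 100% = QL9-loaded vesicles with DMSO vehicle in the same plate row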); conditions: 2C mouse CD8+ T cells, at 7 µM, stronger effect = lower value; double positive events: measured here: CD8+/vesicle+ event percentage
[7] = molecular target: Integrin beta-1 (Homo sapiens) + Integrin alpha-4 (Homo sapiens) (UniProt P13612+P05556); assay: alpha4beta1 integrin LIBS antibody binding reduction – U937 cells, HUTS-21 mAb, flow cytometry, validation set, VLA-4 allosteric modulator project, pilot screen (AID 2674;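 active means inhibition above 50%, about 3 SD of the validation set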;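 further: antibody binding induced by the VLA-4 ligand LDV present at three times its Kd; 0% = LDV ligand with antibody and no compound and 100% = antibody without LDV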); conditions: HUTS-21 LIBS mAb binding, at 6.7 µM, stronger effect = higher value, binding induced by LDV ligand
Integrin beta-1 (Homo sapiens) + Integrin alpha-4 (Homo sapiens), sequence (P05556 whole entry, looked up): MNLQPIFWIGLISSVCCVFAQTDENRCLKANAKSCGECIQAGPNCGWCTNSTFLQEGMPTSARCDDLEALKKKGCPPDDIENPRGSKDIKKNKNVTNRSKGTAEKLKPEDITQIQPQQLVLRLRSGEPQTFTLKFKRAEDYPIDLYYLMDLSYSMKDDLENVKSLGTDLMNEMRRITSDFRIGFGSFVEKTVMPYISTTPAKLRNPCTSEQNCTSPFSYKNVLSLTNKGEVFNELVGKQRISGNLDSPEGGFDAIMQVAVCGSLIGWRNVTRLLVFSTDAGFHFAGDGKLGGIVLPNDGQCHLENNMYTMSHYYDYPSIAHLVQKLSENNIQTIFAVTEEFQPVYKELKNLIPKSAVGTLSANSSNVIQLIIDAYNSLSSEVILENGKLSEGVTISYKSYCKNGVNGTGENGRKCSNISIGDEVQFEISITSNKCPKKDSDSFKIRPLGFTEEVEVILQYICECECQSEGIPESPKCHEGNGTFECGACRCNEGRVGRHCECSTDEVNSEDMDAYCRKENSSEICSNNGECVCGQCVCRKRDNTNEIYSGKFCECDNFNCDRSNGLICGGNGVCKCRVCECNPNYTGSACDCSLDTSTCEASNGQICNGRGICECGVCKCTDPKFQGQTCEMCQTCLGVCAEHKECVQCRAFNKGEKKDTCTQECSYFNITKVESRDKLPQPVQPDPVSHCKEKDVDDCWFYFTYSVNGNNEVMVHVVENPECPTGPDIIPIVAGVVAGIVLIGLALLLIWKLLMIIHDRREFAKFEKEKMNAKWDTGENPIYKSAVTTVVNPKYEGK
Integrin beta-1 (Homo sapiens) + Integrin alpha-4 (Homo sapiens), sequence (P13612 whole entry, looked up): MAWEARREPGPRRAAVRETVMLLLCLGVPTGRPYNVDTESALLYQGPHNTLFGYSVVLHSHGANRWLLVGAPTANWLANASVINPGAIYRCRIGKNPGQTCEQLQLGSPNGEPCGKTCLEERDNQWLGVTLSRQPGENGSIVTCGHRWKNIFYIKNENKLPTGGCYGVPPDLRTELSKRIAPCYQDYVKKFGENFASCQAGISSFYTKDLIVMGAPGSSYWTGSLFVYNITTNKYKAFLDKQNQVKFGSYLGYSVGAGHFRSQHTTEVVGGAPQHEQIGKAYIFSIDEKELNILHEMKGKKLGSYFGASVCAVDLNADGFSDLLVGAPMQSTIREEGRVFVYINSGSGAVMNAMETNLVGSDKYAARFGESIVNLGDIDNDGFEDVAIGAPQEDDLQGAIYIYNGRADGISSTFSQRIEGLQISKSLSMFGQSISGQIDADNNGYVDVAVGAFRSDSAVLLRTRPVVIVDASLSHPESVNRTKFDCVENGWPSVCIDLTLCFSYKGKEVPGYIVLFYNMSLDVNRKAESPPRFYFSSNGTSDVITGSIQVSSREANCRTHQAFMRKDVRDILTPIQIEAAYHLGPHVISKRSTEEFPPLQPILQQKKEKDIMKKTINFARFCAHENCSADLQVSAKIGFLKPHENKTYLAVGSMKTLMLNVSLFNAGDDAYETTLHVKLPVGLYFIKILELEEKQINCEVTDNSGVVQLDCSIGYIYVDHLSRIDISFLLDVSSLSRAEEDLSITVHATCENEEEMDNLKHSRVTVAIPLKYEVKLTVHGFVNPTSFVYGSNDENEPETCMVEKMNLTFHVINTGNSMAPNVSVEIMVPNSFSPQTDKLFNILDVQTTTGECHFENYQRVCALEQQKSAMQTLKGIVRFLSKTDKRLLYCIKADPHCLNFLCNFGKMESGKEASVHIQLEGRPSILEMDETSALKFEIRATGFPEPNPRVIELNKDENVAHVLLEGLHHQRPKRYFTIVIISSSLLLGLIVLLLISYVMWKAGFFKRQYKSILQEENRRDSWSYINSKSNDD

[8] = calorie-restriction mimetic ROS inhibitors, yeast – validation compound set, pilot screen (AID 2706;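 active means superoxide response below 65% of plate, a cut near 3 SD across the whole screen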;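 further: yeast exposed to compound for one week at 30 degrees C before staining; 100% = mean of all compound wells on the same plate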); conditions: S. cerevisiae aging, superoxide DHE fluorescence; at 10 µM, stronger effect = lower value
[9] = molecular target: Beta-adrenergic receptor kinase 1 (Homo sapiens) (UniProt P25098); assay: GRK2 binders displacing RNA aptamer, biochemical, validation, human GRK2, bead flow cytometry (AID 488806;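 active means aptamer binding inhibition above 30%, about 3 SD of noise from non-fluorescent compounds; inactive means inhibition at or below 30%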); conditions: bead-bound GRK2, FAM-aptamer displacement, at 10 µM, stronger effect = higher value
Beta-adrenergic receptor kinase 1 (Homo sapiens), sequence (P25098 whole entry, looked up): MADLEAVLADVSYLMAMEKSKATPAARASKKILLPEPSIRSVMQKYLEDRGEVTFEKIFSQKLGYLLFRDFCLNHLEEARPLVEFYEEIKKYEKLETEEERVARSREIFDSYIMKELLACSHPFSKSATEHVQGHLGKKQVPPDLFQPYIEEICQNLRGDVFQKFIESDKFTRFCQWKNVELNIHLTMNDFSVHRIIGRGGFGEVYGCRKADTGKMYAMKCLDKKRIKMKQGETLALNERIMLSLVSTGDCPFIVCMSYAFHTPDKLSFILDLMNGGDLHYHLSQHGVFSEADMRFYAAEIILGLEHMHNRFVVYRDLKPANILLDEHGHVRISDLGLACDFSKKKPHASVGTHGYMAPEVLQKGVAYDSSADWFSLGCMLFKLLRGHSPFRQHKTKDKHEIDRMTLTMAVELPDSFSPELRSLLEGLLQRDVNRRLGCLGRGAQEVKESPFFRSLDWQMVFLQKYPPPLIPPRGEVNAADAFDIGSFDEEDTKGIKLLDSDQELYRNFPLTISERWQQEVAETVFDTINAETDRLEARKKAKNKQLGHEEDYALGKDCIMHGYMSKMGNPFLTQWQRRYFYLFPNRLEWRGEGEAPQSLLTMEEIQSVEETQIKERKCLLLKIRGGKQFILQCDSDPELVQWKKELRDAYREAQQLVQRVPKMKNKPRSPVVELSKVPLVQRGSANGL

[10] = molecular target: AP-2 complex subunit beta (Homo sapiens) (UniProt P63010); assay: beta-arrestin/AP2 interaction blockers – biochemical, validation set, GST-AP2 beads, flow cytometry, pilot screen (AID 504541;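 active means inhibition above 54%, about 3 SD of non-fluorescent compounds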;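 further: AP2 carries R879A mutation and is captured from E. coli lysate; bead-bound FITC arrestin peptide fluorescence measuring arrestin peptide binding to AP2; 0% = DMSO wells and 100% = excess unlabeled arrestin peptide control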); conditions: FITC arrestin peptide, at 10 µM, stronger effect = higher value, AP2 beta2 appendage fragment, R879A mutant
AP-2 complex subunit beta (Homo sapiens), sequence (P63010 whole entry, looked up, the tested form may be a part, one chain of several): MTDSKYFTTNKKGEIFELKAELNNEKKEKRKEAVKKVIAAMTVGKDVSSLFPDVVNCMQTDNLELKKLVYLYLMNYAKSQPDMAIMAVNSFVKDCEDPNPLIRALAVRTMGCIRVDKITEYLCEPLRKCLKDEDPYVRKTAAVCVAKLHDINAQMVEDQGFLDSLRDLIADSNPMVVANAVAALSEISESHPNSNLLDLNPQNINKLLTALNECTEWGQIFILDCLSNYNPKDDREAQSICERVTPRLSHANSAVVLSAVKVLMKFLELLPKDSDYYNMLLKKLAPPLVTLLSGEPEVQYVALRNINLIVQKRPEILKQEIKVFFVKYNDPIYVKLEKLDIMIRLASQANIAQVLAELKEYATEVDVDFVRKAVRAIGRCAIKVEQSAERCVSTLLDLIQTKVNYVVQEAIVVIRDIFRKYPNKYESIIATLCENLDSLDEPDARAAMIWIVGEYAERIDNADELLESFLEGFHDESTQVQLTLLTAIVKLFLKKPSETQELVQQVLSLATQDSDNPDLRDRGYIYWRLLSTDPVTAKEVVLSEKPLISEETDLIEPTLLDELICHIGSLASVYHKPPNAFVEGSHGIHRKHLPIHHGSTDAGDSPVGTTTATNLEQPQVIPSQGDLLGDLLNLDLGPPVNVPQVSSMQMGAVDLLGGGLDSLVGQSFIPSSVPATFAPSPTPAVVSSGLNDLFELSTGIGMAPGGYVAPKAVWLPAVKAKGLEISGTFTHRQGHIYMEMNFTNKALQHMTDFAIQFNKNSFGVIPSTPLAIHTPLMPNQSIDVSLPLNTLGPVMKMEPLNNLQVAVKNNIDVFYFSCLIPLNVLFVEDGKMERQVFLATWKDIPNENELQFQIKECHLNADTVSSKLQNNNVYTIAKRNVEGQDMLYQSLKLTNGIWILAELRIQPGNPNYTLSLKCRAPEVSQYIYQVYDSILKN

[11] = cytosolic pH regulators acting via V-ATPase – S. cerevisiae, pHLuorin, HTS validation (AID 504600; in the data active means response above about 15%;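 further: plate controls were DMSO for no effect and reference compound for full effect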); conditions: V-ATPase proton transport, at 10 µM, stronger effect = higher value
[12] = tested on: anti-desmoglein-3 scFv antibody binding to human DSG3; assay: blockers of pathogenic pemphigus antibody–desmoglein-3 binding – biochemical, validation compound set, bead-based, flow cytometry, pilot screen (AID 588368;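 active means binding below the plate cutoff, the plate median minus 3 SD, with a reading above zero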;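 further: signal is the median channel fluorescence of bead-bound GFP antibody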); conditions: Protein G beads, DSG3-Fc, scFv-GFP binding, at 10 µM, stronger effect = lower value
[13] = Nile Red efflux blockade in pump-expressing yeast – validation compound set, multiplex, phenotypic, pilot screen (AID 588506);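 further: Nile Red retained in cells so higher fluorescence means more efflux inhibition; 0 = negative control wells and 1 = enniatin B 25 µM full block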; conditions: S. cerevisiae pump-expressing triplex, Nile Red efflux flow cytometry; at 10 µM; stronger effect = higher value; the pumps come from Candida albicans
[14] = molecular target: ATP-binding cassette sub-family B member 6 (Homo sapiens) (UniProt Q9NP58); assay: blockers of ABCB6-driven porphyrin uptake – K562-ABCB6 cells, flow cytometry, validation set, pilot screen (AID 588550;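 active means inhibition above the screen-wide mean plus 3 SD, about 51%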;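 further: 0% = DMSO wells and 100% = benzethonium chloride 70 µM positive control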); conditions: K562-ABCB6 porphyrin accumulation, 1 h, at 10 µM, stronger effect = higher value
ATP-binding cassette sub-family B member 6 (Homo sapiens), sequence (Q9NP58 whole entry, looked up): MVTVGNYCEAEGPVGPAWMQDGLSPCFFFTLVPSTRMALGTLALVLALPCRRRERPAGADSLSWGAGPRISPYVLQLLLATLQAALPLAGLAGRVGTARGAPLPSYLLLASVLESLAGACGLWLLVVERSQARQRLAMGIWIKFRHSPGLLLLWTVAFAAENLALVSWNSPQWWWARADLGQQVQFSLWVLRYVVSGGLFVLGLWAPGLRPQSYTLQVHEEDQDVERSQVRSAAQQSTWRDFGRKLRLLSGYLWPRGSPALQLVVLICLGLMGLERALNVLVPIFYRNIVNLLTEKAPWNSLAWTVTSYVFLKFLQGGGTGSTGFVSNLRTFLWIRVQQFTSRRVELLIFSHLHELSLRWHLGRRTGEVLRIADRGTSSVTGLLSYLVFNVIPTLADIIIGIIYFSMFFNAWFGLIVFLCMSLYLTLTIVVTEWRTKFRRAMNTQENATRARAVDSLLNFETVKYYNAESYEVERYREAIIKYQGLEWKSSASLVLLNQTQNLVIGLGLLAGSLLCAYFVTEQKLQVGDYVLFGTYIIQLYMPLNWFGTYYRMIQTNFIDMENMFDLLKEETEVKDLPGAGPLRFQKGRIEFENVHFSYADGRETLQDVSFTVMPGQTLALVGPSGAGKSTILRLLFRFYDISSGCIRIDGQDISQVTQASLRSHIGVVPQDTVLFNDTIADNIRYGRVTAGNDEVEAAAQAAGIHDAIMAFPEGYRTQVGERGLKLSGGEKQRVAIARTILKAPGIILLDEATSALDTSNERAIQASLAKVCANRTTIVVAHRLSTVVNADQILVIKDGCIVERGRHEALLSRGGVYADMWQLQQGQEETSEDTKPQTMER

[15] = AML differentiation inducers, ER-HoxA9 marrow cells – cell-based, GFP/MAC1 double positive, flow cytometry, validation set, primary screen (AID 588685;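 active means differentiation response of at least 50%, scaled between solvent and reference control, from cells with both markers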;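 further: compound exposure lasts four days before antibody staining and flow analysis; 0% = DMSO wells and 100% = 5 µM fulvestrant positive control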); conditions: stronger effect = higher value, normalized: vehicle 0, fulvestrant 100
[16] = molecular target: Beta-2 adrenergic receptor (Homo sapiens) (UniProt P07550); assay: agonist-induced loss of surface beta2AR – cell-based, FAP fluorogen, flow cytometry, validation set, pilot screen (AID 504459;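 active means percent response above 42, roughly 3 SD of non-fluorescent test compounds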;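 further: agonist-driven loss of surface beta2AR via internalization measured by FAP dye flow cytometry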); conditions: Am2.2-beta2AR cells, at 10 µM, stronger effect = higher value
Beta-2 adrenergic receptor (Homo sapiens), sequence (P07550 whole entry, looked up): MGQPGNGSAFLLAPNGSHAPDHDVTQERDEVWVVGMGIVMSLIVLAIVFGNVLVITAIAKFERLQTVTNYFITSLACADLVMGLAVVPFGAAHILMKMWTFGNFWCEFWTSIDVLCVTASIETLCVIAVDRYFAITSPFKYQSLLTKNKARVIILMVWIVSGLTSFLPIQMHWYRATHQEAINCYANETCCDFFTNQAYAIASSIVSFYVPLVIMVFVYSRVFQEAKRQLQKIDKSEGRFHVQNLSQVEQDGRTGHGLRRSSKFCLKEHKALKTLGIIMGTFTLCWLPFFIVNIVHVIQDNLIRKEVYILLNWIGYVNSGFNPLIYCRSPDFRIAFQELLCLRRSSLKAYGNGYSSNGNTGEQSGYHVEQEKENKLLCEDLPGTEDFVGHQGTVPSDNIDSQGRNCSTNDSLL

| SMILES | percent of DMSO control GFP [1] | GFP response vs DMSO [2] | percent response of DMSO control [3] | GFP response vs DMSO [4] | GFP response, % of DMSO [5] | double positive events [6] | vesicle binding response [6] | inhibition [7] | superoxide response (% of plate) [8] | aptamer binding inhibition [9] | inhibition [10] | response [11] | binding (% of control) [12] | efflux inhibition (fraction of control) [13] | inhibition [14] | differentiation response [15] | response [16] |
| --- | --- | --- | --- | --- | --- | --- | --- | --- | --- | --- | --- | --- | --- | --- | --- | --- | --- |
| COc1cc2nc(N3CCN(C(=O)C4COc5ccccc5O4)CC3)nc(N)c2cc1OC (stereo not drawn) | 101% (inactive) | 108% (inactive) | 104% (inactive) | 110% (inactive) | 116% (inactive) | 61.4% | 203% (inactive) | -8.78% (inactive) | 57.2% (active) | 1% (inactive) | 26.5% (inactive) | -4.66% (inactive) | 108% (inactive) | 0 (inactive) | -6% (inactive) | 3.88% (inactive) | – |
| Cc1nc(C)c(C)nc1C | 101% (inactive) | 101% (inactive) | 102% (inactive) | 100% (inactive) | 103% (inactive) | 64.7% | 132% (inactive) | 12.8% (inactive) | 104% (inactive) | -3% (inactive) | 31.6% (inactive) | -7.78% (inactive) | 103% (inactive) | 0.25 (inactive) | 8% (inactive) | 3.03% (inactive) | – |
| O=C1OC(c2ccc(O)cc2)(c2ccc(O)cc2)c2ccccc21 | 97.1% (inactive) | 102% (inactive) | 101% (inactive) | 103% (inactive) | 100% (inactive) | 62.5% | 180% (inactive) | 9.09% (inactive) | 99.3% (inactive) | 1% (inactive) | 28% (inactive) | -0.84% (inactive) | 103% (inactive) | -0.12 (inactive) | 6% (inactive) | -24.4% (inactive) | – |
| CC(=O)Oc1ccc(C(=O)O)cc1OC(C)=O | 98% (inactive) | 104% (inactive) | 104% (inactive) | 99.4% (inactive) | 98.4% (inactive) | 59.1% | 164% (inactive) | -3.04% (inactive) | 98.2% (inactive) | 4% (inactive) | -6.29% (inactive) | 0.26% (inactive) | 105% (inactive) | -0.01 (inactive) | 6% (inactive) | 1.41% (inactive) | – |
| CCN(CC)CCOC(=O)C1(C2CCCCC2)CCCCC1 | 110% (inactive) | 101% (inactive) | 106% (inactive) | 110% (inactive) | 108% (inactive) | 50.5% | 162% (inactive) | 5.36% (inactive) | 110% (inactive) | -2% (inactive) | -6.04% (inactive) | 1.87% (inactive) | 101% (inactive) | 0.25 (inactive) | -45% (inactive) | -27.6% (inactive) | – |
| CC[n+]1c(C)sc2cc(C)ccc21 | 96.4% (inactive) | 103% (inactive) | 87.1% (inactive) | 116% (inactive) | 95.4% (inactive) | 50% | 138% (inactive) | -11.4% (inactive) | 106% (inactive) | 6% (inactive) | -14% (inactive) | -1.58% (inactive) | 102% (inactive) | 0.44 (active) | 15% (inactive) | -13.1% (inactive) | – |
| COC(=O)c1[nH]c2ccccc2c1NC(=O)CN1CCN(C/C=C/c2ccccc2)CC1 | 108% (inactive) | 106% (inactive) | 99.8% (inactive) | 88.3% (inactive) | 96.1% (inactive) | 55.6% | 154% (inactive) | -42.2% (inactive) | 98% (inactive) | 0% (inactive) | 3.15% (inactive) | 3.35% (inactive) | 108% (inactive) | 0.25 (inactive) | 8% (inactive) | -13.1% (inactive) | – |
| COCCOC(=O)c1c(C)oc2ccc(OCc3cc(C(=O)OC)oc3C)cc12 | 97.6% (inactive) | 102% (inactive) | 93.9% (inactive) | 101% (inactive) | 98.1% (inactive) | 52.6% | 202% (inactive) | 10.9% (inactive) | 93.4% (inactive) | 0% (inactive) | -4.42% (inactive) | 26.8% (active) | 98.7% (inactive) | 0.06 (inactive) | 4% (inactive) | -11.5% (inactive) | – |
| CN1C(=O)C(O)(CC(=O)c2ccccc2O)c2cc(Br)ccc21 (stereo not drawn) | 100% (inactive) | 107% (inactive) | 109% (inactive) | 115% (inactive) | 106% (inactive) | 57.7% | 199% (inactive) | 16.6% (inactive) | 101% (inactive) | 0% (inactive) | 4.33% (inactive) | 0.66% (inactive) | 99% (inactive) | -0.09 (inactive) | 9% (inactive) | 7.87% (inactive) | – |
| CC(C)(C)NC[C@H](O)COc1nsnc1N1CCOCC1 | 94.4% (inactive) | 136% (inactive) | 108% (inactive) | 78.7% (inactive) | 93.1% (inactive) | 70.5% | 173% (inactive) | 17.1% (inactive) | 91.1% (inactive) | 3% (inactive) | -3.6% (inactive) | 4.73% (inactive) | 96.3% (inactive) | 0.05 (inactive) | 9% (inactive) | -0.82% (inactive) | – |
| Nc1ccc(S(=O)(=O)c2ccc(N)cc2)cc1 | 100% (inactive) | 102% (inactive) | 93% (inactive) | 103% (inactive) | 99.3% (inactive) | 63.7% | 142% (inactive) | 8.15% (inactive) | 97.8% (inactive) | 0% (inactive) | 2.16% (inactive) | -1.03% (inactive) | 100% (inactive) | 0.14 (inactive) | 5% (inactive) | -5.05% (inactive) | – |
| CCOC(=O)c1oc2cc(OCC(N)=O)ccc2c(=O)c1-c1ccc(OC)c(OC)c1 | 109% (inactive) | 97.9% (inactive) | 107% (inactive) | 94.3% (inactive) | 101% (inactive) | 62.1% | 207% (inactive) | 24.9% (inactive) | 90.1% (inactive) | 1% (inactive) | 2.96% (inactive) | -0.67% (inactive) | 100% (inactive) | -0.01 (inactive) | 8% (inactive) | -18% (inactive) | – |
| CCOc1ccccc1OCCOc1ccc(F)cc1 | 101% (inactive) | 98.3% (inactive) | 100% (inactive) | 88.1% (inactive) | 91.1% (inactive) | 63.4% | 193% (inactive) | -30.5% (inactive) | – | 0% (inactive) | 0.71% (inactive) | -0.31% (inactive) | 104% (inactive) | 0.24 (inactive) | 1% (inactive) | 12% (inactive) | 7.79% (inactive) |
